# NS1 inh – inhibitors of influenza NS1 protein function; Potency, µM (titrated, usually from 46.1 µM), inactives show top-dose activity, positive = more growth; hit rate 0.4% among 270,000; AID 2326; note: potency is the fitted concentration of half-maximal effect; actives are rising curves; nearly all actives have a fitted effect of over 50% in size
#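 Recovery from NS1-induced slow growth read by OD600 in budding yeast switched to galactose assay medium (pH 6.0, -URA) at 1:100 dilution. Compound 23 nl per well; the matching strain lacking NS1 serves as control.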
# Cruzain noTriton – cruzain (T. cruzi) inhibition without detergent; AID 1476; purified cruzain, Z-FR-AMC fluorescence, no detergent; hit rate 2.3% among 200,000; Potency, µM, for the others: max response, negative = inhibition, actives largely listed as inhibitors; active = well fitted curve in the direction sought with a large enough effect; inconclusive = small, poorly fitted or top-dose-only effect, or another doubt; inactive = no such curve, though single readings can be large; an effect the other way counts as inactive or inconclusive;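 note: potency is the fitted concentration of half-maximal effect; plate controls were enzyme without inhibitor for no effect and buffer without enzyme for full effect; nearly all actives have a fitted effect of over 40% in size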
# Target sequence (P25779 123-467 limits assumed): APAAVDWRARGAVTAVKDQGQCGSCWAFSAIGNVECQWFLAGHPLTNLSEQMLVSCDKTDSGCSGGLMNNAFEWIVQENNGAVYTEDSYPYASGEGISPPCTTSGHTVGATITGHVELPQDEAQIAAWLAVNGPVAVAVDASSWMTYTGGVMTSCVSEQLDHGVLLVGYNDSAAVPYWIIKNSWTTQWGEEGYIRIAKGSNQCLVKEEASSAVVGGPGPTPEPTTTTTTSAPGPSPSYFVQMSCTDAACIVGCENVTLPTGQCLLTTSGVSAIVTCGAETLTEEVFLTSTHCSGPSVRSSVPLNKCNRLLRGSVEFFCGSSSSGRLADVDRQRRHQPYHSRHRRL
#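 Purified cruzain at 1.5 nM, pre-incubated 15 min with compound at room temperature in 100 mM sodium acetate pH 5.5, 5 mM DTT, 0.00005% Triton X-100. Reaction started with 2 uM Z-FR-AMC; AMC fluorescence increase over 60 s gives rate.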
# Cruzain inh Det – blocks cruzain activity in presence of Triton detergent | P25779 | purified cruzain, Z-FR-AMC fluorescence, 0.01% Triton | Potency, µM, for inactives: max response, negative = inhibition, usual class: inhibitors | hit rate 0.43% among 200,000; active = well fitted curve in the direction sought with a large enough effect; inconclusive = small, poorly fitted or top-dose-only effect, or another doubt; inactive = no such curve, though single readings can be large; an effect the other way counts as inactive or inconclusive;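 note: potency is the fitted concentration of half-maximal effect; plate controls were neutral wells for no effect and buffer without enzyme for full effect; nearly all actives have a fitted effect of over 40% in size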
#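 Detergent-containing run (0.01% Triton X-100) in acetate buffer pH 5.5 with 5 mM DTT: enzyme at 1.5 nM final, 15 min compound preincubation at room temperature, then 2 uM Z-FR-AMC substrate. Activity taken as 60 s fluorescence increase at 360/450 nm.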
# Flu NS1 inh – validation of influenza NS1 protein function inhibitors. 1,400 tested, under 10 active. shares compounds with NS1 inh. AID 492980. influenza NS1 function cell assay, 15-point titration. activity change, negative = inhibition, % at 32.9 µM; note: 0% is about no effect
# PR8 titer – influenza virus titer reduction, NS1 project | MDCK infected influenza A/PR/8/34, virus titer TCID50; hits give low values | hit rate 30% among 95 | virus titer (log TCID50), log10 TCID50 at 5 µM | shares compounds with NS1 inh; call rule not given here
# * hit, by the source's call; u = inconclusive; x = no result shown. The sample as a whole holds a higher share of hits than the screen did. Unless noted, calls come from the whole dose curve.
SMILES,NS1 inh,Cruzain noTriton,Cruzain inh Det,Flu NS1 inh,others
Cc1ccccc1-c1nc(CS(=O)CC(=O)N2CCC3(CC2)OCCO3)c(C)o1 (stereo unspecified),1.1µM*,u,2%,5,PR8 titer=8.3
CCC(C)(C)NC(=O)c1cc(S(=O)(=O)N2CCc3ccccc32)cn1C,12%,x,x,x,
Cc1ccc(-c2ccc(/C=N/NC(=O)Cc3nnc(N)s3)o2)cc1Cl,u,x,x,28,
CCc1nnc(NC(=O)c2cccc(S(=O)(=O)N3CCCCC3)c2)s1,4%,x,x,x,
CON(C)c1nc(Oc2ccc(=O)[nH]n2)nc(N(C)C)n1,u,-13%,-3%,26,
O=C(O)C[C@@H](C(=O)O)C1c2ccccc2-c2ccccc21,0%,0%,0%,x,
Cc1cc(NC(=O)CCNS(=O)(=O)c2ccc3[nH]c(=O)oc3c2)ccc1Br,-1%,x,x,x,
CCOC(=O)c1nn(-c2cccc(Cl)c2)c2nc(Nc3ccccc3)cc(=O)n12,-4%,u,-6%,x,
Cc1cc(C)cc(N(C(=O)CNS(=O)(=O)c2ccccc2)C(C(=O)NCc2ccccc2)c2ccc(C)o2)c1 (stereo unspecified),10µM*,-1%,-9%,-1,
Cc1cccc(NC2=Nc3ccccc3N3C2=Nc2c(c(C)nn2-c2ccccc2)C3c2ccc(O)c(O)c2)c1 (stereo unspecified),3.5µM*,-28%,6%,3,
COc1cc(CNc2ccc3[nH]c(=O)[nH]c3c2)cc(Br)c1OCc1ccccc1F,0.79µM*,u,-5%,-3,
CCN(CC)C(=O)c1cc(-c2ccc3c(c2)OCO3)on1,1%,x,x,x,
O=C(CC(Cc1ccccc1)C(=O)O)Nc1ccccc1 (stereo unspecified),1%,x,x,x,
CO[C@]1(C2=NCCN2)COc2ccccc2O1,x,-2%,1%,x,
COCCn1c(C)cc(O)c(C(=O)Nc2cccc(Cl)c2)c1=O,-20%,x,x,x,
Cc1ccc(-c2ccc(/C=N/NC(N)=S)o2)cc1,-57%,x,x,x,
O=C(CN1CCN(c2ccccc2)CC1)Nc1ccc2c(c1)CCC2,-1%,1%,-1%,x,
Cc1ccc(Cn2c(SCC(=O)N3CC(=O)Nc4ccccc43)nc3ccccc3c2=O)cc1,13µM*,u,-6%,6,
Cc1nc(S/C(=C/c2ccc(-c3ccc(C(=O)O)cc3)o2)C(=O)O)n[nH]1,5%,x,x,x,
CCCCC(C(=O)O)C(C)CC(=O)Nc1ccn(-c2ccccc2)n1 (stereo unspecified),2.8µM*,-12%,3%,28,
O=C1OC(C(=O)Nc2ccc(Cl)c(C(F)(F)F)c2)Cc2ccccc21 (stereo unspecified),x,11%,-7%,x,
Cc1ccccc1NC(=O)CSc1ccc(-c2cccnc2)nn1,7%,x,x,x,
COc1cccc(NC(=O)CSc2nnc(-c3ccco3)c(-c3ccco3)n2)c1,14%,x,x,x,
O=C(Cc1cccs1)NC1CC(=O)N(c2ccccc2)C1 (stereo unspecified),x,4%,0%,x,
O=C(O)C1C2C=CC(C2)C1C(=O)N1CCN(C/C=C/c2ccccc2)CC1 (stereo unspecified),-3%,3%,3%,x,
SMILES,NS1 inh,Cruzain noTriton,Cruzain inh Det,Flu NS1 inh,others
Cn1c(SCCOc2ccccc2Cl)nnc1-c1cccs1,u,0%,-5%,u,
CC(Sc1nnc2c(n1)[nH]c1ccccc12)C(=O)N(C)C1CCCCC1 (stereo unspecified),-13%,x,x,x,
COc1cccc(Nc2sc(C(=O)c3ccc(F)cc3)c(N)c2C(=O)NCc2ccc(Cl)cc2)c1,x,-16%,-3%,x,
CC(C)C(=O)Nc1ccc(C(=O)NN2C(=O)c3ccccc3C2=O)cc1,15%,-2%,-2%,x,
COc1cc(C(=O)NNC(=O)C2CC2)cc(OC)c1OC,6%,x,x,x,
CCCc1ccc(C(=O)NNc2cc(Cl)ccc2Cl)cc1,-5%,x,x,x,
O=C1CCC/C(=N/NC(=O)c2ccc(CN3c4cccc5cccc(c45)S3(=O)=O)cc2)C1,14µM*,-2%,-5%,11,
Cc1ccccc1-c1nc2ccccc2c(=O)n1/N=C/c1ccccc1[N+](=O)[O-],3.2µM*,-3%,-8%,16,
N#Cc1c(/N=C/c2ccco2)oc(-c2ccccc2)c1-c1ccccc1,-24%,-6%,-15%,x,
CCOCCCNCC(=O)NCC1CCCCC1,-6%,x,x,x,

# Screening data: PubChem BioAssay, National Center for Advancing Translational Sciences (NCATS)
